Screen size: about 220,000 compounds; about 5,700 (2.6%) were called active. About 18% were inconclusive and are not listed. Shown is part of a subset that was picked to be rich in actives. A number with no mark means an inactive call. Calls follow the shape of the dose curve; as a rule, active = well fitted inhibition curve with a large enough effect; inconclusive = small, poorly fitted or top-dose-only effect; inactive = no such curve, though single readings can be large or run the other way.
Target: Lysine-specific demethylase 5B (Homo sapiens) (UniProt Q9UGL1)
Test: Primary screen for KDM5B Histone Demethylases FDH-coupled qHTS; also: nearly all actives have a fitted effect of over 70% in size; as to activity change, negative = inhibition: 0% is about no effect
Details: FDH-coupled NADH fluorescence (FDH is formaldehyde dehydrogenase); series mostly up to 57.7 µM; activity change, negative = inhibition: at the top concentration
Procedure, shortened: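 Inhibition is measured as reduced NADH fluorescence generation from FDH coupling to formaldehyde release. Truncated KDM5BΔAP at 200 nM final acts on H3K4me3 peptide (12.5 µM in substrate mix) in pH 7.5 HEPES buffer with Tween-20, 30 min, room temperature.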
Potency is read from the fitted curve at half-maximal effect.

Sequence of Lysine-specific demethylase 5B (Homo sapiens) (Q9UGL1 whole entry, looked up): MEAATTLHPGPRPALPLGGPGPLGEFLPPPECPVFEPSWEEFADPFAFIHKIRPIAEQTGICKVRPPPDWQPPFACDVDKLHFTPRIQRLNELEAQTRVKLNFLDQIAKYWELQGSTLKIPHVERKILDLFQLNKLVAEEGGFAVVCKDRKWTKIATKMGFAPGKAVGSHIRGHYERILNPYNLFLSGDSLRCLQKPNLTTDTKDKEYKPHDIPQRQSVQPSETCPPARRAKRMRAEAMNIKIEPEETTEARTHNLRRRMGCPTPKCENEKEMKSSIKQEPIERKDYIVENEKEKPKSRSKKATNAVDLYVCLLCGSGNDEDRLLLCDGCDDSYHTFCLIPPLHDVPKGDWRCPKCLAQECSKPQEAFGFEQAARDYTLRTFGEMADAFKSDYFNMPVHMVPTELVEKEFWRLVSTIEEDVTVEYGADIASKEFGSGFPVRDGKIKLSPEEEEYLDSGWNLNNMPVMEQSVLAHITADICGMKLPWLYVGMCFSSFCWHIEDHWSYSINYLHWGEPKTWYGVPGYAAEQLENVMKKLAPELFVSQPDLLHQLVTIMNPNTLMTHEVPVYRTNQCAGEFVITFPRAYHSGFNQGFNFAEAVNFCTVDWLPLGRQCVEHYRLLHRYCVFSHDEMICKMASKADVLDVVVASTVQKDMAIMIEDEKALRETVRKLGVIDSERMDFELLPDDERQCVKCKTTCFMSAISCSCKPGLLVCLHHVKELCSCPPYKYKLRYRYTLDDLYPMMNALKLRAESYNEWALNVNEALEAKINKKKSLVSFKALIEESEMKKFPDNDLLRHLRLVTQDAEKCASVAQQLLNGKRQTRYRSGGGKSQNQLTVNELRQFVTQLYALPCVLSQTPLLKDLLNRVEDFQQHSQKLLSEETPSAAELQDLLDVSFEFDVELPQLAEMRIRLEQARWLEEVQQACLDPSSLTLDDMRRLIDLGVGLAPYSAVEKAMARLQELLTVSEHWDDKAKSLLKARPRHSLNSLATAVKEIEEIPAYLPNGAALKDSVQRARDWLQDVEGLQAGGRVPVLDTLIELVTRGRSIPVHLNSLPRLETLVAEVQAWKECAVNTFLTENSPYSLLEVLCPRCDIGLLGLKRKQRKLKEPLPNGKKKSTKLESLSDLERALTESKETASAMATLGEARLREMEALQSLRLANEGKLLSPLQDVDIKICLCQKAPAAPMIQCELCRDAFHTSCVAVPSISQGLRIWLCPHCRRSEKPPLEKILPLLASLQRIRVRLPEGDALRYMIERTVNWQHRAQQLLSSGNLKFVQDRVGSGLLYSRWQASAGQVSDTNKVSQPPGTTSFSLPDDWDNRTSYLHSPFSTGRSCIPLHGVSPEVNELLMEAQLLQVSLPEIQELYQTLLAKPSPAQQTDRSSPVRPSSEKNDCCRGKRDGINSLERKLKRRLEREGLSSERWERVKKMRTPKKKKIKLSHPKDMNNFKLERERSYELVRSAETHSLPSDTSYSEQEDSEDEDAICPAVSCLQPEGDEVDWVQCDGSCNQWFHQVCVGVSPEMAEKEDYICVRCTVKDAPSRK

SMILES | activity change, negative = inhibition | Potency
O=C(NCCCn1ccnc1)c1ccc(-c2ncc3cnc(-c4cccc(F)c4)cn23)cc1 |  | 17.8 µM (active)
CCc1ccc2oc(C(=O)Nc3ccccc3Cl)cc(=O)c2c1 | -7.99% | 
CC(C)CC(=O)N1CCCN(c2nnc3ccccn23)CC1 |  | 25.1 µM (active)
Cc1cn2nc(C(=O)NCC(C)c3ccccc3)cc2c(N2CCCC2)n1 (centres undefined) | -1660% | 
CN(C)C(=O)c1n[nH]c2c1CN(C(=O)c1cccc(C(F)(F)F)c1)CC2 | 0.85% | 
COc1ncccc1Nc1ncc(-c2ccccc2)c2c1OCC2 | -642% [at 86.2 µM] | 
COc1ccc(OC)c(CCNC(=O)c2nn(C)c3c2CS(=O)(=O)c2ccccc2-3)c1 | 13.7% | 
COc1ccccc1C(=O)N1CCN(c2cc(C(F)(F)F)ncn2)CC1 | -12.6% | 
O=C(Nc1cccn2nc(C3CCC3)nc12)c1cccc(F)c1 | -13.1% | 
CCN(c1ccc(NC(=O)c2nccnc2N)cc1)C(C)C | -22.1% | 
O=C1c2cnc(-c3ccc(O)c(F)c3)nc2OCCN1Cc1ccccc1 |  | 20 µM (active)
Oc1ccc(/C=C(/Cl)c2ncc(-c3ccc(F)cc3)o2)cc1 | -3.78% | 
NC(=O)c1ccc(OC2CCN(C(=O)CCc3ccccc3)C2)nc1 (centres undefined) | 0.563% | 
CCc1nc(-c2ccc(OC3CCN(C(=O)Cc4c[nH]c5ccccc45)C3)cc2)no1 (centres undefined) | 7.34% | 
Cc1cccc(-c2cnc3n[nH]c(-c4ccc5c(c4)OCO5)c3n2)c1 | 7.1% [at 86.2 µM] | 
Cc1nnc(CSc2nnc(Nc3cccc(C)c3C)s2)o1 | 12.9% | 
O=C(NC1CCN(c2cc(-c3ccc(Cl)cc3)[nH]n2)CC1)c1ccccc1F | -1.6% | 
CC(C)NC(=O)NC(=O)CSc1nc(-c2ccco2)nc2ccccc12 | -18.9% | 
COc1ccc(C(=O)NCc2nnc3ccc(-c4ccc(C)cc4)nn23)cc1F |  | 28.2 µM (active)
O=S(=O)(c1ccc(Cl)cc1)c1nc(-c2ccco2)oc1N1CCCCC1 | -11.1% | 
C/C(=C\c1ccc([N+](=O)[O-])cc1)C(=O)c1ccccc1 | 21.4% | 
O=C1CN(Cc2cc3cc4c(cc3[nH]c2=O)OCO4)CCCN1 |  | 20 µM (active)
CC(C)Cn1cncc1CNC(=O)c1ccc2nc(-c3ccc(F)cc3)cn2c1 |  | 25.1 µM (active)
CCOC(=O)C1=C(N)Oc2c(oc(CO)cc2=O)C1c1ccccc1C(F)(F)F (centres undefined) | -9.02% | 

SMILES | activity change, negative = inhibition | Potency
COc1ccccc1CN1CCC(N2CCN(c3ccccc3OC)CC2)CC1 | -8.14% | 
Cn1cccc1CN1CCC2(CC1)CNc1ccccc1[S+](=O)([O-])N2 | -25.4% | 
C=CCNC(=O)c1ccc2ccnn2c1 |  | 31.6 µM (active)
Cc1cc(C)n(CC(=O)N2CCCC3(C2)Nc2cccnc2NC3=NC2CCCC2)n1 (centres undefined) |  | 28.2 µM (active)
O=C(c1cc(Cl)cc(Cl)c1)N1CCN(C(=O)c2cc(Cl)ccc2F)CC1 | 24% | 
Cc1ccccc1C(=O)N1CCN(c2ccc([N+](=O)[O-])c(-n3nc(C)c4ccccc4c3=O)c2)CC1 | 8.7% | 
O=S(=O)(c1ccc(F)cc1)N1CCn2cccc2C1c1ccccc1F (centres undefined) | -23.3% | 
CCOC(=O)C1CCN(CCC(=O)Nc2cc(OC)cc(OC)c2)CC1 | -4.23% | 
NC(=O)c1ccc(OC2CCN(C(=O)c3ccc(F)cc3)CC2)nc1 | -3.04% | 
COc1ccc2c(c1)OCC(C(=O)N1CCCN(c3ncccn3)CC1)C2 (centres undefined) |  | 25.1 µM (active)
COc1ccc(S(=O)(=O)N(C)Cc2nc(-c3ccc(OC(F)(F)F)cc3)no2)cc1 | -5.21% | 
COc1ccc(-c2ccc3ncc(Nc4ccc(C(F)(F)F)cc4)n3n2)cn1 | -18.9% [at 86.2 µM] | 
COc1ccc(CN[C@@H]2CCC[C@@H](C(=O)NCc3cc(C)on3)CC(=O)N(C)C2)cn1 | -11.1% [at 86.2 µM] | 
COc1ccc(-c2nccc3c(=O)cc(N(C)c4ccccc4)oc23)cn1 | -25.8% [at 86.2 µM] | 
CC(C)(C)c1ccc(C(=O)N2C[C@@H](CO)[C@H](c3ccccn3)C2)cc1 | 11.8% | 
COC(=O)CN(CC(=O)NC(N)=O)Cc1ccccc1 | 10.4% | 
COCC(=O)Nc1ccc2c(c1)CN(Cc1ccccc1F)C(=O)C(C)O2 (centres undefined) | -4.01% | 
COc1nccnc1NC1CCN(C(=O)CCc2c(C)noc2C)CC1 |  | 31.6 µM (active)
O=C(Nc1ccc(N2CCOCC2)c(Cl)c1)c1ccc2c3c(cccc13)CC2 | -3.1% | 
CC(=O)Nc1ccc(SCC(=O)N(Cc2nc3ccccc3c(=O)[nH]2)CC2CCCO2)cc1 (centres undefined) | 1.89% | 
COCCOc1ncccc1-c1noc([C@@H]2CCCN2CC(C)(C)C)n1 | -25.1% [at 86.2 µM] | 
Cn1cc(-c2cnc3n[nH]c(-c4ccccc4)c3n2)cn1 |  | 35.5 µM (active)
Cc1nn2c(c1-c1ccccc1N1CCCC1)N(C(=O)c1ccn(C)n1)CCC2 |  | 7.94 µM (active)
CN(C)C(=O)c1cccnc1OC1CCN(C(=O)Cc2ccc(Cl)cc2)C1 (centres undefined) | -17.9% | 

SMILES | activity change, negative = inhibition | Potency
Cc1ccc2nc(NC(C)(C)CO)nc(-c3ccccc3)c2c1 | 120% | 
O=S(=O)(N[C@@H]1CCOC[C@H]1Oc1ccccn1)c1ccc(Cl)s1 | 22% | 
O=C(c1cnc(N2CCCCC2)c2ccccc12)N1CCN(c2ccccn2)CC1 | -0.794% | 
Cc1ccc(-c2cc(N3CCCN(C(=O)c4nn(C)c5ccccc45)CC3)n[nH]2)cc1C | -17.1% | 
CC(C)NC(=O)CN(C)CC(O)COc1ccc(Cl)cc1 (centres undefined) | -11.6% | 
CCCOCCCNC(=O)c1c(C)noc1-c1ccccc1Cl | 6.54% | 
O=C(Cc1ccccc1Cl)N1CCN(c2ncnc3nc[nH]c23)CC1 | 4.8% | 
C[C@]1(CO)[C@H]2Cc3sc(NC(=O)C4CCCCC4)nc3[C@@H](CC(=O)NCc3cccs3)[C@]2(C)CC[C@H]1O | -19.3% | 
O=C(NCC1Cn2cccc2C(=O)N1Cc1ccccc1)c1ccco1 (centres undefined) | 11.7% | 
O=C(NC1CCN(c2cc(-c3cccs3)[nH]n2)C1)c1ccc(Br)cc1 (centres undefined) |  | 4.47 µM (active)
COc1ccc(C(=O)N2CCc3nc(C(C)C)nc(-c4ccc(Cl)cc4)c3CC2)cc1 | -3.56% [at 115 µM] | 
Cc1cnc(CC2CCN(C(=O)c3cccc4[nH]ccc34)CC2)n1CC1CC1 |  | 22.4 µM (active)
COc1ccc(CNC(=O)c2cccc3c2CCN3C(=O)c2ccc(F)cc2)cc1OC | -17.8% | 
CC(C)(O)CCc1cccc(C(=O)NC2CCN(c3ncccc3C#N)CC2)c1 |  | 22.4 µM (active)
CNc1nc(N2CC[C@H](N3CCN(C)CC3)[C@H](CCC(=O)O)C2)ncc1F |  | 14.1 µM (active)
CSc1ncc(C(=O)Nc2ccc(Cl)cc2)c(C(F)(F)F)n1 | -8.68% | 
CCOC(=O)c1c(C)[nH]c(C)c1S(=O)(=O)N(C)CC(=O)Nc1cc(C)cc(C)c1 | 12.9% | 
CSc1ccc(CNC23CC4CC(C)(CC(C)(C4)C2)C3)cc1 | 16.9% | 
N#Cc1cccc(CN2C[C@H](O)C[C@H]2c2nc(-c3ccccn3)no2)c1 | -20.8% [at 86.2 µM] | 
Cc1ccc(C)n1-c1nnc(N2CCC(C(=O)NCc3ccccc3Cl)CC2)s1 | -21.5% | 
CCS(=O)(=O)N1CC(=O)N(Cc2ccccc2Cl)C(C)(C(=O)NCc2ccccc2OC)C1 (centres undefined) | 19.1% | 
CC(C)(C)OC(=O)N1CCN(C(=O)c2cc(-c3ccncc3)nc3ccccc23)CC1 | 8.94% | 
CCc1ccc(CN(C)C(=O)c2ccc3oc(-c4cccc(F)c4)nc3c2)nc1 |  | 28.2 µM (active)
CSc1ccc(-c2ccc(C=O)cc2)cc1 |  | 10 µM (active)

SMILES | activity change, negative = inhibition | Potency
CN(C)CCNC(=O)C[C@@H]1c2nc(NC(=O)c3ccc(C(C)(C)C)cc3)sc2C[C@@H]2[C@](C)(CO)[C@H](O)CC[C@]21C | 0.551% | 
CSc1ccc(CNC(=O)c2noc(-c3ccc(C)cc3)n2)cc1 | -6.66% | 
O=C1Nc2ccc(Br)cc2C(=O)N2CCN(C(=O)C3CCCCC3)C[C@H]12 | -26.5% [at 86.2 µM] | 
Cc1[nH]c2ccccc2c1C(=O)C(C)Sc1nnc(C2CC2)o1 (centres undefined) | 1.67% | 
Cc1ccc(S(=O)(=O)NC(=O)c2cccc(C)c2)cc1 | -7.21% | 
CNc1c(NC(=O)Cc2ccc(OC)c(OC)c2)c(=O)oc2ccccc12 | -4.5% | 
Cc1cnc(C)c(N2CCN(C(=O)[C@H]3CC[C@@H](N)C3)CC2)n1 |  | 22.4 µM (active)
C[S+](=O)([O-])c1cccc(-c2ncc3c(n2)OCCN(Cc2ccc(F)cc2F)C3=O)c1 | 14% | 
COc1cccc(NC(=O)Nc2cc(-c3nc4ccccc4o3)ccc2OC)c1 | -15% | 
CCOc1cc(C)c(Cl)cc1S(=O)(=O)N1CCCCC1C (centres undefined) | -1.68% | 
Cc1ncsc1C(=O)NCc1ccc(N2CCCCCC2)nc1 | 11.7% | 
COC(=O)C1CCN(C(=O)CC[C@H]2CNC(=O)[C@@H]3[C@@H](CCN3Cc3cccs3)N2C)CC1 | -14.8% | 
Cc1ccc(-c2nc(N3CCOCC3)cc3c2CN(Cc2cnn(C)c2)C3=O)cn1 |  | 35.5 µM (active)
CC(C)(C)C(=O)NCCCC(=O)NCc1cccnc1 | -10.7% | 
CCCC1(CCC)NC(=O)N(Cc2ncc(-c3ccccc3)o2)C1=O | -8.25% | 
CC(=O)NC1(C)CCN(Cc2cnc(-c3ccc4c(ccn4C)c3)s2)CC1 |  | 35.5 µM (active)
O=C(NCc1ccc(Cl)nc1)c1ccn2cncc2c1 | -8620% [at 86.2 µM] | 
CCC1(C)Cc2nc3sc4c(=O)n(CC(=O)NCc5ccco5)cnc4c3cc2CO1 (centres undefined) | -10% | 
COc1ccccc1C(=O)Nc1ccnn1C1CCN(Cc2cnn(C)c2)CC1 | 9.36% | 
COCCn1c(-c2cccc(OC)c2)cnc1NC(=O)NCCc1ccccc1 | -4.88% | 
Cc1nc(C(=O)N2CC[C@H](N3CCN(C)CC3)[C@H](CCCO)C2)cs1 | -27.3% | 
Cc1ccc(NC(=O)Cn2cccc2-c2nc(-c3ccc4c(c3)OCO4)no2)cc1Cl | 3.09% | 
